Sampled rows, rich in hits. Any-hit rate of the full collection: about 5.3%.
JMJD2A Tudor: JMJD2A Tudor domain (human) inhibition; AID 504339; 390,000 compounds, 4.4% hits; Potency, µM (titrated, usually from 114 µM), for inactives: at the top dose activity change, negative = inhibition, usual class: inhibitors; AlphaScreen JMJD2A-Tudor / H3K4me3 peptide binding; further: potency means the concentration at half of the fitted maximal effect; on the % scale 0 is the no-effect control and ±100 the full control effect; nearly all actives have a fitted effect of over 50% in size
CtBP-E1A inh: CtBP/E1A binding inhibition | 340,000 compounds, 0.49% hits | AID 651724 | activity change, % (no concentration beside the values) | AlphaScreen GST-E1A/His-CtBP binding, 1536-well; hits give low values; in the data active means activity change below about -65%; inconclusive means mostly about -30% to -63%; further: on the % scale 0 is the no-effect control and ±100 the full control effect
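GST-E1A and His-tagged CtBP (125 nM each as 5X stock) were preincubated with pin-transferred compound for 2 h at 37 °C in the dark, then glutathione donor and nickel acceptor beads were added for 1 h before AlphaScreen reading.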
TDP1 inh: inhibitors of human tyrosyl-DNA phosphodiesterase TDP1. recombinant TDP1, AlphaScreen DNA substrate cleavage. Potency, µM (top dose mostly 130 µM), for the others: top-dose activity change, negative = inhibition, usual class: inhibitors. 350,000 compounds, 0.28% hits. Q9NUW8; further: potency means the concentration at half of the fitted maximal effect; on the % scale 0 is the no-effect control and ±100 the full control effect; nearly all actives have a fitted effect of over 40% in size
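Enzyme-compound mixtures sat 15 min at room temperature, followed by a 5 min reaction with 15 nM final substrate and 10 min with AlphaScreen beads. Recombinant human Tdp1 was used at 1 nM final.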
Six1-Eya2 blk: inhibitors of human Six1/Eya2 interaction. AlphaScreen GST-Six1/His-Eya2 binding, biochemical; hits give low values. activity change, % (no concentration beside the values). AID 651725. 360,000 compounds, 0.56% hits. Q15475+O00167; in the data active means activity change below about -65%; inconclusive means mostly about -30% to -63%; further: on the % scale 0 is the no-effect control and ±100 the full control effect
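GST-Six1 + His-Eya2 (5X stock: 250/500 nM); Tris pH 8.0, 300 mM NaCl, 0.05% BSA, 0.02% Tween 20; GSH donor/Ni acceptor beads; 1 h 37 °C dark; AlphaScreen readout.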
BAZ2B inh: inhibitors of human BAZ2B bromodomain. Q9UIF8. AlphaScreen BAZ2B-H3K14Ac peptide displacement. Potency, µM (highest dose often 114 µM), without a hit: at the top dose activity change, negative = inhibition, actives largely listed as inhibitors. 360,000 compounds, 4.4% hits; further: potency means the concentration at half of the fitted maximal effect; on the % scale 0 is the no-effect control and ±100 the full control effect; nearly all actives have a fitted effect of over 60% in size
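AlphaScreen displacement: compounds (up to 110uM) incubated 30 min at room temperature with a preformed 50 nM BAZ2B/50 nM biotinylated H3K14Ac peptide complex in PBS pH 7.4 with Tween-20. Donor and acceptor beads at 10 ug/mL final added, 20 min light-protected before reading.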
HP1b binding inh: inhibitors of HP1-beta chromodomain binding to methylated histone tails. P83916. AlphaScreen HP1-beta / biotin-H3K9me3 peptide binding. Potency, µM (doses to about 114 µM), inactives show top-dose activity change, negative = inhibition, hits mostly inhibitors. 390,000 compounds, 0.56% hits. AID 540317; further: potency means the concentration at half of the fitted maximal effect; nearly all actives have a fitted effect of over 70% in size
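AlphaScreen: HP1-beta (50 nM) preformed 30 min with biotin-H3(1-18)K9me3 peptide (50 nM) in PBS pH 7.4, 0.01% Tween-20. Compound added for 30 min at RT, then streptavidin donor/nickel chelate acceptor beads (10 ug/mL) for 30 min.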
Active calls of the source: *; ? = inconclusive; . = no result shown; [ ] = dose if it differs, or a comment. Unless noted, the call rests on the fitted dose curve; in most records, active means well fitted inhibition curve with a large enough effect; inconclusive means small, poorly fitted or top-dose-only effect; inactive means no such curve, though single readings can be large or run the other way.

SMILES | JMJD2A Tudor | CtBP-E1A inh | TDP1 inh | Six1-Eya2 blk | BAZ2B inh | HP1b binding inh
CCN(CC)c1ccc(/C=N/NC(=O)c2c(Cl)cnn2C)c(O)c1 | -33% | -91* | 8% | -90* | 79µM* | 43%
CCN(CC)c1ccc(NC(=O)c2cnn(CC)c2)cc1 | ? | -12 | 2% | -15 | 40µM* | ?
COc1ccccc1NC(=S)NN=C(C)c1ccccn1 | ? | -81* | . | -72* | . | ?
c1coc(C2=Nc3cccc4cccc(c34)N2)c1 | -29% | 0 | -5% | -22 | ? | ?
Cc1cccc(OCC(=O)Nc2ccc3c(c2)nc(CCN2CCCCC2)n3C)c1 | -23% | . | 3% | -14 | -7% | 13%[57 µM]
COc1ccc(/C=C2/C(=N)N3N=C(CC(=O)N4CCCC4)SC3=NC2=O)cc1OC | -14% | -5 | 5% | -2 | -15%[57.1 µM] | 18%
O=C(c1cccc(Cl)c1)N1CCn2c1nc1ccccc12 | -7% | 5 | 2% | 9 | -14% | 11%
C=CCNCCCCOc1ccccc1-c1ccccc1 | 2% | 8 | -3% | 10 | 4% | 13%
COc1ccc(-c2ncc3ccccn23)cc1OC | 3.5µM* | 1 | 5% | -5 | 32µM* | ?
Cc1cccc(C)c1N=Nc1c(C)cc(O)cc1C | 20µM* | ? | 13% | ? | 18µM* | ?
O=C(O)c1cc(-c2ccc(/C=C3/SC(=S)N(Cc4ccccc4)C3=O)o2)ccc1Cl | 56µM* | 2 | . | -11 | ? | ?
CCCOC(=O)C1=C(C)NC(=O)NC1c1cccc2ccccc12 (stereo not drawn) | -10% | -23 | 2% | -4 | -15% | 37%
Cn1c(=O)n(C)c2cc([N+](=O)[O-])c(N3CCN(C(=O)c4ccccc4)CC3)cc21 | -20% | 1 | 1% | -1 | -38% | 19%
O=C(c1cc2ncc(Br)cn2n1)N1CCN(C(=O)c2ccco2)CC1 | ? | 1 | 22µM* | -16 | ? | 3%
CC(C)Oc1ccccc1C1C=C(C(=O)O)Nc2ncnn21 (stereo not drawn) | -26% | . | 0% | . | ? | 4%
Cc1nc(C(C)Nc2ncnc3ccc(-c4ccc5c(c4)OCO5)cc23)cs1 (stereo not drawn) | ? | . | -16% | . | . | .
Cc1ccc(S(=O)(=O)Nc2ccc3nc(-c4cccn4C)[nH]c3c2)cc1 | 16µM* | -1 | 12% | ? | 40µM* | 45µM*
CN=c1scc(-c2ccc(F)cc2)n1/N=C/c1ccc(O)c(O)c1 | 32µM* | -27 | 11% | ? | 10µM* | 40µM*
COc1cccc(NC(=O)C(NCC2CCCCC2)c2ccccc2)c1 (stereo not drawn) | 1µM* | 2 | . | 12 | ? | ?
Brc1ccccc1OCCCCCN1CCCC1 | . | . | 5% | . | -4% | .
CC(C)[C@@H]1NC(=O)c2cc([N+](=O)[O-])cc(I)c2NCC[C@@H](C(N)=O)NC(=O)[C@H](CO)NC1=O | . | . | 5% | . | ? | .
CNCCCC1c2ccccc2C=Cc2ccccc21 | -14% | -13 | 3% | 0 | -3% | 10%
Cn1c(O)c(C2=c3ccccc3=NC2=O)[nH]c1=S | -25% | -23 | 0% | ? | ? | 13%
Cc1ccccc1/C=C/c1cccc[n+]1C | -5% | . | . | -2 | -35% | 22%
COc1cc(/C=C2/NC(=O)N(CC(=O)Nc3cccc(C)c3)C2=O)ccc1OCC(N)=O | 20µM* | 0 | 5% | 4 | -17% | ?
SMILES | JMJD2A Tudor | CtBP-E1A inh | TDP1 inh | Six1-Eya2 blk | BAZ2B inh | HP1b binding inh
CC1(C)Cc2c(sc(NC(=O)Cc3ccccc3)c2C#N)CO1 | -2% | 10 | 7% | 6 | 1% | -6%
COc1ccc(C2Nc3ccc(NC(=O)CO)cc3C(=O)N2Cc2cccc(Cl)c2)cc1COc1ccc(NC(C)=O)cc1 (stereo not drawn) | 56µM* | . | -9% | . | . | -9%
Cn1c(=O)c2c(ncn2CC(=O)N/N=C/C=C/c2ccccc2)n(C)c1=O | 40µM* | 6 | -3% | -1 | -1% | 16%
C=CCc1cc(Cl)ccc1OCCOCCNC(C)CC (stereo not drawn) | 1.4µM* | 11 | . | 15 | 50µM* | ?
N#Cc1cn(CCOc2ccccc2F)c2ccccc12 | 34%[57.1 µM] | 15 | -7% | 15 | 52% | 118%
Cc1cc(N2C(=O)c3ccccc3C2=O)n[nH]1 | -3% | . | 0% | . | . | .
CCc1nc2sc3ccccc3c(=O)c2c(=O)n1Cc1ccco1 | 56µM* | -29 | ? | ? | ? | -10%
C=CCn1c(CNS(=O)(=O)c2ccc(Br)cc2)n[nH]c1=S | 28µM* | 2 | 3% | 1 | -13% | 29%
O=C(CN1CCSc2ccccc21)NCc1ccccc1F | -30% | . | 8% | . | -34% | 10%[57 µM]
CCCN1Cc2cccc(C(=O)Nc3cc(C)cc(C)c3)c2C1=O | -22% | . | 6% | . | -19% | -1%
Cc1cc(C)n(Cc2n[nH]c(=S)n2Cc2ccccc2)n1 | 22µM* | 0 | 4% | 0 | -5% | 44%
CCCc1cc(C(=O)Nc2sc3c(c2C(=O)OCC)CCCC3)no1 | 1% | 0 | 7% | -3 | 0% | 17%
CCCc1nc2c(C)ccc(C)c2c(N)c1CC | 2.8µM* | 0 | -2% | 2 | -28% | ?
N#C/C(=C\c1ccc(O)c(O)c1)C(=O)Nc1ccccc1 | ? | -7 | 19%[56.1 µM] | -3 | 13µM* | ?
C/C(=N\NC(=O)C1CCCN(S(=O)(=O)c2ccccc2)C1)c1ccccn1 (stereo not drawn) | 79µM* | -90* | 6% | -86* | ? | 47%
